This passage reports growth inhibition, inhibition and outcome results from PubChem BioAssay.

Broadly, the inhibition is the change of the read-out against control, counted positive when it falls.

Unmarked numbers belong to inactive results. For part of these data: Potency and affinity values are given separately. Active and inactive are the calls of the source. Unless noted, no rule for the calls is given here.

Assay [1] in a line: antimalarial activity against Dd2 strain (AID 2302;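 active = growth inhibition above 50% at the single 2 µM test dose, taken to imply half-maximal potency below 2 µM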;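 also: 0% = DMSO untreated growth and 100% = chloroquine plus artemisinin killed control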). To be noted: P. falciparum Dd2 in RBCs, LDH growth readout, 72 h; at 2 µM; active compounds read high.
Assay [2] is described as follows: human hepatoma cell viability loss – ATP luminescence, cytotoxicity control for P. falciparum antimalarial project, primary screen (AID 2303;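 active = inhibition above 50%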;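 also: 0% = DMSO wells and 100% = digitonin-killed cells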). The conditions noted are these: HepG2 viability, 24-48 h, at 10 µM, active compounds read high.
The target of assay [3] is L-lactate dehydrogenase (Plasmodium falciparum (isolate CDC / Honduras)) (UniProt Q27743). The assay is described as follows: PfLDH activity inhibition – cell lysate, 3D7 strain, counter-screen for P. falciparum growth inhibition project (AID 2304).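 Also: 0% = vehicle and 100% = reference inhibitor.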 The conditions noted are these: P. falciparum 3D7 crude extract, LDH APAD/NBT absorbance; at 2 µM; active compounds read high. On the technique in general: The purpose of a counterscreen is to sort out artefacts and off-target activity.

Assay [4] in a line: inhibition of 3D7 malaria parasite growth – strain 3D7 (AID 2306).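 Also: 0% = DMSO wells and 100% = chloroquine plus artemisinin control wells.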 The conditions noted are these: P. falciparum 3D7 erythrocytic growth, LDH absorbance, 72 h; at 2 µM; active compounds read high.
Assay [5] concerns the target Calcium-dependent protein kinase 1 (Plasmodium falciparum (isolate 3D7)) (UniProt P62344). The assay is described as follows: PfCDPK1 kinase inhibitors, biochemical, TCAMS library (AID 1159585; cut-off not given, nearly all actives have IC50 up to about 0.98 µM;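 also: inhibitors leave more ATP so luminescence rises with inhibition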). To be noted: recombinant PfCDPK1, Kinase-Glo ATP depletion luminescence.
Assay [6] addresses Plasmodium falciparum protein kinase 6 (PK6, PF3D7_1337100) (UniProt Q8IDW1). In words: PfPK6 kinase inhibitors, biochemical, TCAMS library (AID 1159586). The conditions noted are these: recombinant PfPK6, Kinase-Glo ATP depletion luminescence.
Assay [7] has as its target Protein kinase 7 (PK7), Plasmodium falciparum 3D7 (PF3D7_0213400) (UniProt Q7YTF7). In words: inhibition of Plasmodium PK7 catalytic activity – biochemical, TCAMS antimalarial set, Kinase-Glo luminescence (AID 1159587). The conditions noted are these: recombinant PfPK7, Kinase-Glo ATP depletion luminescence. Background: Kinase-Glo measures the ATP left after a reaction by luminescence.

Assay [8] concerns the target Calcium-dependent protein kinase 4 (Plasmodium falciparum (isolate 3D7)) (UniProt Q8IBS5). In words: PfCDPK4 kinase inhibitors, biochemical, TCAMS library (AID 1159588; cut-off not given, nearly all actives have IC50 up to about 0.91 µM). To be noted: recombinant PfCDPK4, Kinase-Glo ATP depletion luminescence.

Sequence of Protein kinase 7 (PK7), Plasmodium falciparum 3D7 (PF3D7_0213400) (Q7YTF7 1-343): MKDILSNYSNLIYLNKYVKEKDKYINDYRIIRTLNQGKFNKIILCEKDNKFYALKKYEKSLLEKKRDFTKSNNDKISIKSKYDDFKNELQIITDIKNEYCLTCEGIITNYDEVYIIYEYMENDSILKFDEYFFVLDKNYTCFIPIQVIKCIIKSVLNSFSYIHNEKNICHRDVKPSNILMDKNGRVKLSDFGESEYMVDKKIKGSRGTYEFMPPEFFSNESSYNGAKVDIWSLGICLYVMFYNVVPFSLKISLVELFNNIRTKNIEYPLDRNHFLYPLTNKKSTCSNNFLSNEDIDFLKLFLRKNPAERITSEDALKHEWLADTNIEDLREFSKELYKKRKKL
Sequence of Calcium-dependent protein kinase 1 (Plasmodium falciparum (isolate 3D7)) (P62344 whole entry, looked up): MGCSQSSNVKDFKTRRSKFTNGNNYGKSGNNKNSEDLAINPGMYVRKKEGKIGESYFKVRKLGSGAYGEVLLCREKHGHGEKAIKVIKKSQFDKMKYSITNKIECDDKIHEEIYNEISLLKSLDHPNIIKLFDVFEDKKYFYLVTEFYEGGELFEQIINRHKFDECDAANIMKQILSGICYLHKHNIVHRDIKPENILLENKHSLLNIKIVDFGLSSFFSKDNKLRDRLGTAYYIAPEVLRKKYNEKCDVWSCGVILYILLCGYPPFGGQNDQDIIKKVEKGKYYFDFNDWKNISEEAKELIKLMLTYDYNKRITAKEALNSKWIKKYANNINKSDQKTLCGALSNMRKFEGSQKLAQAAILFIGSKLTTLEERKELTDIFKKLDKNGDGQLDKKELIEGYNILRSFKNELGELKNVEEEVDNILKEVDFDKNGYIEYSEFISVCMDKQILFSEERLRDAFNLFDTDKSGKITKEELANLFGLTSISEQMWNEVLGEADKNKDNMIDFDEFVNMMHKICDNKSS
Sequence of L-lactate dehydrogenase (Plasmodium falciparum (isolate CDC / Honduras)) (Q27743 whole entry, looked up): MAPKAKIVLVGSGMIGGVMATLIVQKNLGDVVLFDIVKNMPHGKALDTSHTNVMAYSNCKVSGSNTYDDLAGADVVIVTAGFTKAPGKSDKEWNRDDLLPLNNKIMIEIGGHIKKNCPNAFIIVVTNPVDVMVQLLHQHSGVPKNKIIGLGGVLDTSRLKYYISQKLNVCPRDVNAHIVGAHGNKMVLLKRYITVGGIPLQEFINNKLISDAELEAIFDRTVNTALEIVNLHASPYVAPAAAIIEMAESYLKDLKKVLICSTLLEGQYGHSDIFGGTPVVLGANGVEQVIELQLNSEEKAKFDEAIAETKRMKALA
Sequence of Calcium-dependent protein kinase 4 (Plasmodium falciparum (isolate 3D7)) (Q8IBS5 whole entry, looked up): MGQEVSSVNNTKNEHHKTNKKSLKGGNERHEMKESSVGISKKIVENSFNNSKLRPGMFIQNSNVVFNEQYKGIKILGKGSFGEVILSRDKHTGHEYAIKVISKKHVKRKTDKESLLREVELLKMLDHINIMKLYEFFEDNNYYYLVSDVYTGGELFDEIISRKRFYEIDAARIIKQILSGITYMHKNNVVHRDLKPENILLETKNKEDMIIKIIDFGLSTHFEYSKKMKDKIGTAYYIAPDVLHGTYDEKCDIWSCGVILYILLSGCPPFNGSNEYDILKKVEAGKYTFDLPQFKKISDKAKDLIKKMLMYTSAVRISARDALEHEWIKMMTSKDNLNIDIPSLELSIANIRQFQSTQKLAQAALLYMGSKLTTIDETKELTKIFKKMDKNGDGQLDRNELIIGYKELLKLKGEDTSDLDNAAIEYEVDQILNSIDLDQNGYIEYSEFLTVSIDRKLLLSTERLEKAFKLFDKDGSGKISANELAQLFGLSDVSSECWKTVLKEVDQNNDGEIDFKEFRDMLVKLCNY
Sequence of Plasmodium falciparum protein kinase 6 (PK6, PF3D7_1337100) (Q8IDW1 1-305): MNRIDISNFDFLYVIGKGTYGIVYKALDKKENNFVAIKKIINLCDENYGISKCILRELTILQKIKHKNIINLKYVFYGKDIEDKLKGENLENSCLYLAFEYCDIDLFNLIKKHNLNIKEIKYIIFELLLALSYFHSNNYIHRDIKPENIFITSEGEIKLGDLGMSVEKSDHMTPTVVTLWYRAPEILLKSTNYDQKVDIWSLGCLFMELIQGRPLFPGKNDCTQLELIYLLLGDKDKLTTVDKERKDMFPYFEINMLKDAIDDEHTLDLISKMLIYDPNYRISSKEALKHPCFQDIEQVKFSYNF

On to `Oc1ccc(CCNCCCCCCNCCc2ccc(Cl)c(Cl)c2)cc1O`, for which the figures for the growth inhibition in assay [1] and in assay [4] were 2% and 101% (active), respectively. In addition, the inhibition in assay [2] is 21%; in assay [3], -1%. Further, the outcome in assay [5], in assay [6], in assay [7] and in assay [8] was inactive.
As for `CC(=O)Nc1ccc(C(=O)Nc2cccc(-c3ccc(-c4nc5ccc(F)cc5[nH]4)s3)c2)cn1`, the growth inhibition is 97% (active) in assay [1] and 101% (active) in assay [4]. In addition, the inhibition is 33% in assay [2] and 3% in assay [3]. Also, the result in assay [5], in assay [6], in assay [7] and in assay [8] was inactive.
`CCCCN(CCCC)Cc1cc(Nc2ccnc3cc(Cl)ccc23)ccc1O`: the growth inhibition in assay [1] was 87% (active); in assay [4] it was 102% (active). The results for the inhibition in assay [2] and in assay [3] were 67% (active) and -1%, respectively. Moreover, the outcome in assay [5], in assay [6], in assay [7] and in assay [8] was inactive.
Take `CCOc1cc(C(C)C)ccc1C1CCN(CCCCNC(=O)c2ccc(NC(=O)c3ccc(Cl)cc3)cc2)CC1`: the growth inhibition in assay [1] was 98% (active); in assay [4], 101% (active). The inhibition is 32% in assay [2] and 2% in assay [3]. For the same compound, the outcome in assay [5], in assay [6], in assay [7] and in assay [8] was inactive.
For the compound `CCC(CC)OC(=O)C(C)c1cccc(C(=O)c2ccccc2)c1` (stereo not drawn), the growth inhibition in assay [1] was 0%; in assay [4] it was 93% (active). Further, the inhibition in assay [2] is -8%; in assay [3] it was 6%. Further, the result in assay [5], in assay [6], in assay [7] and in assay [8] was inactive.
With `O=C(/C=C/c1ccc(Cl)c(Cl)c1)NCCCCCCN1CCCN(C(=O)Nc2cccc(C(F)(F)F)c2)CC1`, the growth inhibition in assay [1] is 0%; in assay [4], 95% (active). The inhibition is 25% in assay [2] and -3% in assay [3]. Also, the result in assay [5], in assay [6], in assay [7] and in assay [8] was inactive.
`CCCCNc1c(CC)c(C)c(C#N)c2nc3ccccc3n12`: the growth inhibition in assay [1] and in assay [4] was 100% (active) throughout. The results for the inhibition in assay [2] and in assay [3] were 3% and -5%, respectively. Also, the result in assay [5], in assay [6], in assay [7] and in assay [8] was inactive.
As to `Nc1cc2c(C3CCN(CC4CCN(C(=O)/C=C/c5ccc(Cl)c(Cl)c5)CC4)CC3)c[nH]c2cn1`, the growth inhibition in assay [1] was 94% (active); in assay [4], 101% (active). For the same compound, the inhibition in assay [2] is 0%; in assay [3], -3%. In addition, the result in assay [5], in assay [6], in assay [7] and in assay [8] was inactive.
Turning to `Cc1ccc(NC(=O)c2ccc(Cl)cc2)cc1-c1ccc(C(=O)Nc2ccncc2)cc1`, the growth inhibition in assay [1] is 5%; in assay [4], 98% (active). The results for the inhibition in assay [2] and in assay [3] were 36% and 3%, respectively. In addition, the result in assay [5], in assay [6], in assay [7] and in assay [8] was inactive.
On to `CCN(CCCN1CCCCC1)c1cc(C)nc(Nc2cc(F)cc(F)c2)n1`, for which the growth inhibition is 64% (active) in assay [1] and 102% (active) in assay [4]. Moreover, the results for the inhibition in assay [2] and in assay [3] were 15% and 5%, respectively. Besides, the result in assay [5], in assay [6], in assay [7] and in assay [8] was inactive.
`O=C(Nc1ccc(Cn2ncc(N3CCCNCC3)c(Cl)c2=O)cc1)Nc1cc(C(F)(F)F)cc(C(F)(F)F)c1`: the growth inhibition in assay [1] is 29%; in assay [4] it was 100% (active). The values for the inhibition in assay [2] and in assay [3] were 25% and 3%, respectively. Further, the result in assay [5], in assay [6], in assay [7] and in assay [8] was inactive.
Take `CCCCCCn1c2c(c(=N)c3c1CCC3)CCC2`: the growth inhibition in assay [1] was 83% (active); in assay [4], 97% (active). In addition, the inhibition in assay [2] was 32%; in assay [3] it was -3%. For the same compound, the result in assay [5], in assay [6], in assay [7] and in assay [8] was inactive.
As to `N#Cc1ccc(C(=O)Nc2ccc(-c3cccc(CN4CCCC4)c3)cc2)cc1`, the growth inhibition was 1% in assay [1] and 89% (active) in assay [4]. Further, the results for the inhibition in assay [2] and in assay [3] were 17% and -1%, respectively. The result in assay [5], in assay [6], in assay [7] and in assay [8] was inactive.
On to `O=[N+]([O-])c1cc(C(c2ccc(O)c([N+](=O)[O-])c2)C(Cl)(Cl)Cl)ccc1O`, for which the growth inhibition in assay [1] was 98% (active); in assay [4], 93% (active). Also, the inhibition is 2% in assay [2] and 3% in assay [3]. The outcome in assay [5], in assay [6], in assay [7] and in assay [8] was inactive.
With `CC1(C)N=C(N)N=C(N)N1OCOc1ccc(Cl)cc1`, the results for the growth inhibition in assay [1] and in assay [4] were 96% (active) and 94% (active), respectively. Also, the inhibition was 68% (active) in assay [2] and 6% in assay [3]. Also, the result in assay [5], in assay [6], in assay [7] and in assay [8] was inactive.
`COc1ccc(C(=O)Nc2ccc3oc(-c4ccc(C(F)(F)F)cc4)cc3c2)cc1CCCN(C)C`: the growth inhibition was 27% in assay [1] and 98% (active) in assay [4]. Moreover, the inhibition was 98% (active) in assay [2] and -1% in assay [3]. Besides, the result in assay [5], in assay [6], in assay [7] and in assay [8] was inactive.
As for `CC(C)CC1c2[nH]c3ccccc3c2CCN1C(=O)CCc1ccccc1` (stereo not drawn), the results for the growth inhibition in assay [1] and in assay [4] were 82% (active) and 92% (active), respectively. Further, the inhibition is -13% in assay [2] and -2% in assay [3]. The result in assay [5], in assay [6], in assay [7] and in assay [8] was inactive.
For the compound `CC1(C)N=C(N)N=C(N)N1c1cccc(Cl)c1`, the growth inhibition in assay [1] and in assay [4] was 96% (active) each time. In addition, the inhibition in assay [2] is 69% (active); in assay [3], -1%. Also, the outcome in assay [5], in assay [6], in assay [7] and in assay [8] was inactive.
Consider `Cc1cc(F)ccc1-c1nc(N(C)CCN(C)C(=O)N(C)c2ccccc2)nc2c1ccc(=O)n2-c1c(F)cccc1F`, for which the growth inhibition in assay [1] is 77% (active); in assay [4] it was 87% (active). Besides, the results for the inhibition in assay [2] and in assay [3] were -1% and 2%, respectively. In addition, the result in assay [5], in assay [6], in assay [7] and in assay [8] was inactive.
Consider `CC1=C(C(=O)Nc2cc3cn[nH]c3cc2F)C(c2ccc(Cl)c(NS(C)(=O)=O)c2)CC(=O)N1` (stereo not drawn), for which the growth inhibition in assay [1] was 98% (active); in assay [4] it was 88% (active). Besides, the inhibition in assay [2] was 2%; in assay [3], -1%. For the same compound, the outcome in assay [5], in assay [6], in assay [7] and in assay [8] was inactive.
Regarding `CC(C)NCc1ccc(-c2cccc(-c3nc4ccc(C(F)(F)F)cc4[nH]3)c2)cc1`, the growth inhibition is 100% (active) in assay [1] and 101% (active) in assay [4]. For the same compound, the inhibition is 21% in assay [2] and -5% in assay [3]. Further, the outcome in assay [5], in assay [6], in assay [7] and in assay [8] was inactive.
